# Assay results reported in PubChem BioAssay (NCATS).
# Records with an inconclusive call do not appear. A call without a number means that no potency is given here. Active and inactive are the calls of the source. Unless noted, calls come from the whole dose curve; as a rule, active = well fitted curve in the direction sought with a large enough effect; inconclusive = small, poorly fitted or top-dose-only effect, or another doubt; inactive = no such curve, though single readings can be large; an effect the other way counts as inactive or inconclusive.
# Columns and labels:
# [1] = Validation of Assay for Modulators of Lamin A Splicing (AID 1459; active = well fitted curve in the direction sought with a large enough effect in the signal ratio; the % refers to the signal ratio;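 note: cells exposed to compound for two days before reading; ratio rise marks activators and ratio drop marks inhibitors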)
# Outline: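 Splicing correction read as GFP (500-530 nm) over DsRed2 (575-640 nm) object intensity after 48 h compound exposure of reporter HeLa S3 clones (600 cells/well, 2% FBS medium); ancitabine and cycloheximide titrations, 0.5% DMSO as vehicle.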
# [2] = qHTS Assay for Lipid Storage Modulators (AID 1519; calls by dose curve); conditions: Drosophila S3 cells, BODIPY lipid droplet/cell ratio, laser cytometry, cells loaded with oleic acid; for activity change, negative = inhibition: at 57.5 µM (top of the series)
# Outline: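 Cells seeded at 5,000 per well were treated with compounds over a concentration series and loaded with oleic acid (400 uM, as added). Lipid droplet fluorescence (488 nm excitation, 500-530 nm channel) was read by laser-scanning cytometry and normalized to 20 uM Triacsin C.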
# [3] = biological target: DNA repair nuclease/redox regulator APEX1 (Homo sapiens) (UniProt P27695); experiment: qHTS Validation Assay for Inhibitors of the Human Apurinic/apyrimidinic Endonuclease 1 (APE1) (AID 1705;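 note: TAMRA fluorescence gain over two minutes as APE1 cuts a quenched THF abasic duplex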)
# Outline: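 Activity read as rising fluorescence (598 nm emission, 525 nm excitation) from incision of a TAMRA/BHQ-2 duplex carrying a THF abasic site (50 nM). Compound and enzyme sat 15 min at RT before substrate start; signal change between first and third 60-s reads.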
# [4] = Counterscreen for APE1 Inhibitors: Fluorescent Dye Displacement Validation Assay (AID 1707)
# Outline: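 Counterscreen flags promiscuous DNA binders: compounds displacing ThO from duplex DNA (abasic THF site, 50 nM) reduce 540 nm emission (480 nm excitation). ThO 250 nM final; Tris-HCl pH 7.5 with NaCl, MgCl2 and Tween-20.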
# [5] = biological target: Alpha-galactosidase A (Homo sapiens) (UniProt P06280); experiment: Counterscreen for Glucocerebrosidase Inhibitors: qHTS Assay for Human alpha-Galactosidase at pH 4.5 (AID 992)
# Outline: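 Fluorogenic 1536-well qHTS at pH 4.5 (citrate, Tween-20): 2 nM enzyme, 80 uM 4-MU-alpha-galactoside, 20 min room temperature, NaOH/glycine stop. Titration 0.7 nM to 77 uM, data normalized to no-enzyme and full-activity controls, Hill-fitted AC50.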
# [6] = biological target: alpha-glucosidase (Oryza sativa, rice) (UniProt Q653V4); experiment: Counterscreen for Glucocerebrosidase Inhibitors: qHTS Assay for Rice alpha-Glucosidase at pH 5.0 (AID 997)
# Outline: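 Endpoint fluorogenic assay at pH 5.0: compounds (0.7 nM to 77 uM) titrated against 4 nM rice enzyme and 400 uM 4-MU-alpha-glucoside for 20 min at room temperature; NaOH/glycine stop, read ex 365/em 440 nm, Hill-fitted AC50.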
# [7] = measured here: cell count channel max response
# [8] = measured here: lipid channel max response
# Sequence of DNA repair nuclease/redox regulator APEX1 (Homo sapiens) (P27695 whole entry, looked up): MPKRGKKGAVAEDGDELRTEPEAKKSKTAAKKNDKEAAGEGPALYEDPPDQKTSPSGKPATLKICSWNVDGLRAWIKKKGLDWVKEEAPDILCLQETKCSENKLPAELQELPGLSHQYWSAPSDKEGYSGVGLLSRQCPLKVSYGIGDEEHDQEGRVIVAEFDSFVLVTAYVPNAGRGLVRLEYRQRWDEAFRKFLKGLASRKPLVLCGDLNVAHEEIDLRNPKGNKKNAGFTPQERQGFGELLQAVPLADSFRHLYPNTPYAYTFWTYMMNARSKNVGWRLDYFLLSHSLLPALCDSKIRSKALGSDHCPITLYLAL
# Sequence of Alpha-galactosidase A (Homo sapiens) (P06280 whole entry, looked up): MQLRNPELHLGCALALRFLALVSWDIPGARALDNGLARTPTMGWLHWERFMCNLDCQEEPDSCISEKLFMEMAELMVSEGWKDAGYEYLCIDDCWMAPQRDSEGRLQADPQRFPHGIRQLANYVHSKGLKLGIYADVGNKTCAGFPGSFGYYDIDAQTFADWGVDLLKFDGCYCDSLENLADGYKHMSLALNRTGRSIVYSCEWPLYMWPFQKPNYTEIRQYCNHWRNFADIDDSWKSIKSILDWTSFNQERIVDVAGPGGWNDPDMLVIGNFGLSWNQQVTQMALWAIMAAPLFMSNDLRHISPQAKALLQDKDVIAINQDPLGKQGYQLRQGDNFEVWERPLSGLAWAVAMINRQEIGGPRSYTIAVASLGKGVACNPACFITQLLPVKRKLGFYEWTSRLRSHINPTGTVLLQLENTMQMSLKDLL
SMILES,outcome [1],"activity change, negative = inhibition [2]","max response [2, 7] [%]","max response [2, 8] [%]",Potency [3],Potency [4],outcome [5],outcome [6]
OC[C@H]1O[C@@H](n2cnc3c(NC4CCCCC4)ncnc32)[C@H](O)[C@@H]1O,inactive,0.866% (inactive),-23.3,-24.5,inactive,inactive,,
Cc1ccccc1CNc1ncnc2c1ncn2C1OC(CO)C(O)C1O (stereo unspecified),inactive,0.209% (inactive),-22.5,-21.9,,inactive,,
O=C(O)c1cc(=O)c2ccccc2[nH]1,inactive,3.93% (inactive) [middle of 4 runs],,,inactive,inactive,inactive,inactive
CN(C)c1nc(N)c(C(=O)N=C(N)N)nc1Cl,inactive,1.32% (inactive),-30.3,-31.1,,inactive,inactive,inactive
CC1CN(S(=O)(=O)c2cccc3cnccc23)CCN1 (stereo unspecified),inactive,1.97% (inactive),5.7,7.5,,inactive,,
OCC1O[C@H](O)C(Cl)C(O)C1O (stereo partly specified),inactive,0.529% (inactive),-14.2,-14.7,inactive,inactive,,
O=C(O)CC1CCCc2ccccc2C1O (stereo unspecified),inactive,,,,inactive,inactive,,
COC(=O)c1c(C)[nH]c(C)c1C(=O)c1ccccc1Cc1ccccc1,inactive,,,,inactive,inactive,inactive,inactive
CCCn1c(=O)c2[nH]c(-c3ccc(OCC(=O)NCCN)cc3)nc2n(CCC)c1=O,inactive,,,,inactive,inactive,inactive,inactive
Cc1cc(NC(=O)Nc2ccc3c(ccn3C)c2)sn1,inactive,,,,inactive,inactive,inactive,inactive
Oc1c(Br)cc(Br)c2cccnc12,,1.03% (inactive),0.383,3.22,,,,
